The list is not random: actives were taken first. Their share in the collection is about 3%.
TRPM1 prom inh: inhibitors of MITF-driven TRPM1 promoter in melanoma cells; inhibition, % at 12.5 µM; AID 488899; actives 0.83% (n = 330,000); SK-MEL-5 TRPM1 promoter luciferase, 24 h;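 active = mean inhibition across replicates of 60% or more, whatever share of single replicates reaches that level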
Peg3 promoter: reduces Peg3 promoter-driven luciferase expression in HeLa; inhibition, % at 20 µM; HeLa PEG-Prom luciferase reporter, luminescence, overnight; actives 1.7% (n = 360,000);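 active = inhibition of at least 50% at 20 µM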
HIF-2a inh: HIF-2a inhibition; 786-0 RCC cells HIF-2a reporter, luciferase luminescence, overnight; inhibition, % at 18.8 µM; actives 0.72% (n = 360,000);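 active = inhibition of the luminescence signal of 40% or more relative to plate controls, in a single-dose primary screen at 18.75 µM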
CF NFkB inh: cystic fibrosis NF-kB activation inhibition; inhibition, % at 5 µM; actives 0.86% (n = 360,000); KKLEB NF-kB-GFP reporter, PAF-induced, GFP fluorescence overnight; AID 588850;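 active = at least 50% inhibition at 5 µM, scaled per plate between neutral and stimulator controls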;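 note: PAF is a Pseudomonas aeruginosa culture filtrate used as stimulus; plate controls were PAF-stimulated DMSO wells for no effect and unstimulated DMSO wells for full effect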
KKLEB tox: reduces viability of KKLEB cystic fibrosis airway cells; KKLEB CF airway cells viability, ATPlite luminescence, overnight; stronger effect = lower value; cells stimulated with P. aeruginosa culture filtrate; activity change (cytotoxicity), % at 5 µM; actives 0.36% (n = 360,000); AID 602141;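 active = corrected activity change at or below -50% at 5 µM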
EBV LMP1 NFkB: Epstein-Barr LMP1 NF-kappaB reporter inhibition | AID 504558 | LMP1-induced NF-kappaB luciferase reporter cells, luminescence | actives 0.69% (n = 350,000) | inhibition, % at 12.5 µM; in the data active = inhibition above about 41%;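 note: 0% = neutral control wells and 100% = reference inhibitor control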
Starred values were filed as active, the others as inactive.

What do the screens show for `NC(Cc1ccc(Cl)cc1)c1csc(Nc2ccc(S(N)(=O)=O)cc2)n1` (stereo not drawn)?
Peg3 promoter: 24.1; HIF-2a inh: 12.0; CF NFkB inh: 0.1; KKLEB tox: -3.3

What do the screens show for `CCOCCC(=O)Nc1ccc2c(c1)c(=O)n(C)n2CC=C(C)C`?
Peg3 promoter: 13.8; HIF-2a inh: 2.9; CF NFkB inh: 3.7; KKLEB tox: 0.8

How did O=C(CCN1C(=O)/C(=C\c2ccccc2Cl)SC1=S)N1CCN(c2ccccc2)CC1 do in these assays?
TRPM1 prom inh: -1.6; Peg3 promoter: 100.0*; HIF-2a inh: 59.5*; CF NFkB inh: 3.9; KKLEB tox: 7.7; EBV LMP1 NFkB: 3.7

Results for COC(=O)c1ccccc1NC(=O)c1ccc(-c2ccccc2F)o1 ?
TRPM1 prom inh: -49.5; Peg3 promoter: -57.6; HIF-2a inh: -111.0; CF NFkB inh: 58.9*; KKLEB tox: -66.7*; EBV LMP1 NFkB: 12.4

How did CCOc1ccccc1OCC(=O)Nc1cccc(S(=O)(=O)N2CCCCCC2)c1 do in these assays?
TRPM1 prom inh: -2.0; Peg3 promoter: 30.3; HIF-2a inh: 7.0; CF NFkB inh: -18.9; KKLEB tox: 0.7; EBV LMP1 NFkB: -0.4

How did C=CC(=O)Nc1cccc(Nc2nc(N[C@H]3CC[C@H](N(C)C)CC3)nc3c2ncn3C(C)C)c1 do in these assays?
TRPM1 prom inh: 90.0*; Peg3 promoter: 101.7*; HIF-2a inh: 71.5*; CF NFkB inh: 84.6*; KKLEB tox: -70.0*; EBV LMP1 NFkB: 91.5*

How did O=C(C[C@H]1C[C@@H]2c3cc(NC(=O)c4cccnc4)ccc3O[C@@H]2[C@H](CO)O1)NCc1ccncc1 do in these assays?
Peg3 promoter: -3.9; HIF-2a inh: 10.0; CF NFkB inh: 1.3; KKLEB tox: -18.1; EBV LMP1 NFkB: -8.5

How did CC(=O)Nc1ccc2c(c1)Cc1cc(N3C(=O)C=CC3=O)ccc1-2 do in these assays?
TRPM1 prom inh: 78.1*; Peg3 promoter: 98.2*; HIF-2a inh: 41.9*; CF NFkB inh: 30.5; KKLEB tox: 4.9; EBV LMP1 NFkB: 11.5

How did COc1ccc(OC)c(-c2nc(C(=O)NCC3CCCO3)cc3c2[nH]c2ccccc23)c1 (stereo not drawn) do in these assays?
TRPM1 prom inh: 18.6; Peg3 promoter: 25.4; HIF-2a inh: 20.0; CF NFkB inh: 17.8; KKLEB tox: -1.1; EBV LMP1 NFkB: -2.0

Results for COc1cccc(N=CNc2cccc(OC)c2)c1 ?
TRPM1 prom inh: -34.0; Peg3 promoter: -137.3; HIF-2a inh: -176.7; CF NFkB inh: 5.3; KKLEB tox: 5.1; EBV LMP1 NFkB: -26.4

Results for CCN(CC)CCCNC1=C(Cl)C(=O)c2ccccc2C1=O ?
TRPM1 prom inh: 110.2*; Peg3 promoter: 18.3; HIF-2a inh: 83.8*; CF NFkB inh: 64.7*; KKLEB tox: -2.2; EBV LMP1 NFkB: 5.0

How did C[C@@H]1CN([C@H](C)CO)C(=O)c2cc(NS(=O)(=O)c3ccc(F)cc3)ccc2O[C@@H]1CN(C)Cc1ccc(Cl)c(Cl)c1 do in these assays?
TRPM1 prom inh: 0.4; Peg3 promoter: 52.4*; HIF-2a inh: -14.6; CF NFkB inh: -4.5; KKLEB tox: 13.2; EBV LMP1 NFkB: 4.2

Results for CCCC(=O)NC(c1ccc(N(C)C)cc1)c1c(O)ccc2ccccc12 (stereo not drawn) ?
TRPM1 prom inh: 3.6; Peg3 promoter: 21.8; HIF-2a inh: 20.0; CF NFkB inh: -7.5; KKLEB tox: -3.7; EBV LMP1 NFkB: -6.3

What do the screens show for `COc1ccc(-c2cc3nc(-c4ccccc4)cc(N4CCN(C(=O)c5ccoc5)CC4)n3n2)cc1`?
Peg3 promoter: 54.7*; HIF-2a inh: -9.2; CF NFkB inh: -4.2; KKLEB tox: 3.7; EBV LMP1 NFkB: 5.3

Results for CCOc1cc(CNC2CCCC2)cc(Cl)c1OCc1ccccc1 ?
TRPM1 prom inh: -4.3; Peg3 promoter: 56.6*; HIF-2a inh: 20.2; CF NFkB inh: -3.9; KKLEB tox: -3.9; EBV LMP1 NFkB: -22.3

Results for CCOC(=O)COc1ccc(Br)cc1/C=C1\SC(N)=NC1=O ?
TRPM1 prom inh: 2.1; Peg3 promoter: 2.1; HIF-2a inh: 11.9; CF NFkB inh: 4.2; KKLEB tox: 5.1; EBV LMP1 NFkB: 9.5

How did O=C1NC(=S)S/C1=C\C=C\c1ccc([N+](=O)[O-])o1 do in these assays?
TRPM1 prom inh: 90.3*; Peg3 promoter: 104.3*; HIF-2a inh: 82.3*; CF NFkB inh: 93.2*; KKLEB tox: -39.8; EBV LMP1 NFkB: -47.6

How did CCOC(=O)C1(C(N)=O)OC1(c1ccc(Cl)cc1)c1ccccc1Cl (stereo not drawn) do in these assays?
TRPM1 prom inh: 0.4; Peg3 promoter: 69.3*; HIF-2a inh: -1.1; CF NFkB inh: -9.2; KKLEB tox: 9.6; EBV LMP1 NFkB: 1.9

Results for CCCCN1C(=O)C(CC(=O)NCc2ccco2)CC(C(=O)N(C)C)=C1C (stereo not drawn) ?
Peg3 promoter: 10.3; HIF-2a inh: 8.1; CF NFkB inh: 25.4; KKLEB tox: -18.1; EBV LMP1 NFkB: 2.0

Results for COc1ccccc1-c1cc(C(F)(F)F)nc(S(=O)(=O)CCCC(=O)Nc2cc(C)on2)n1 ?
TRPM1 prom inh: 95.8*; Peg3 promoter: 105.6*; HIF-2a inh: 72.7*; CF NFkB inh: 85.7*; KKLEB tox: -65.8*; EBV LMP1 NFkB: -7.7

What do the screens show for `CN(C)C(CNC(=O)c1cccc(S(=O)(=O)N2CCN(c3ccc(F)cc3)CC2)c1)c1ccccc1` (stereo not drawn)?
TRPM1 prom inh: 31.6; Peg3 promoter: -0.8; HIF-2a inh: 8.9; CF NFkB inh: 10.8; KKLEB tox: -17.9; EBV LMP1 NFkB: -11.1

How did CCN(CC(=O)Nc1c(F)cccc1F)C(=O)CCCSc1nc2ccccc2[nH]1 do in these assays?
Peg3 promoter: 11.2; HIF-2a inh: 8.0; CF NFkB inh: -11.2; KKLEB tox: 14.5; EBV LMP1 NFkB: 4.0

How did OC(c1ccc(F)c(F)c1)c1ncc(-c2ccc(F)cc2)[nH]1 (stereo not drawn) do in these assays?
Peg3 promoter: -33.9; HIF-2a inh: -68.6; CF NFkB inh: -8.7; KKLEB tox: -0.8

How did N=c1c2c(n(Cc3ccc(Br)cc3)c3c1CCC3)CCCC2 do in these assays?
TRPM1 prom inh: 64.7*; Peg3 promoter: 22.3; HIF-2a inh: 15.4; CF NFkB inh: 45.0; KKLEB tox: -58.9*; EBV LMP1 NFkB: 12.3

Results for O=[N+]([O-])c1ccc(Cl)cc1P(=O)(O)c1cc(Cl)ccc1[N+](=O)[O-] ?
TRPM1 prom inh: -1.5; Peg3 promoter: 0.4; HIF-2a inh: 5.8; CF NFkB inh: -11.2; KKLEB tox: -0.2; EBV LMP1 NFkB: -4.0

How did COc1ccc(C(=O)Nc2ccc(N3CCN(C(=O)c4ccccc4C)CC3)cc2)cc1 do in these assays?
TRPM1 prom inh: 20.2; Peg3 promoter: 3.0; HIF-2a inh: 9.0; CF NFkB inh: 38.3; KKLEB tox: 14.3; EBV LMP1 NFkB: 51.5*

How did CC1(C(=O)NS(=O)(=O)C2CC2)CCCN(C(=O)c2ccc3ccccc3c2)C1 (stereo not drawn) do in these assays?
Peg3 promoter: 8.3; HIF-2a inh: 4.3; CF NFkB inh: -10.9; KKLEB tox: 5.7
